One molecule from PubChem BioAssay AID2284146 (EPA ToxCast) can be followed below.

Molecules are shown by their SMILES. Active and inactive are the calls of the source. How the source made its calls: active means hit-call score of the fitted dose curve at least 0.9, where 1 is the maximum; inactive means score below 0.9.

Sequence of human Adrenoceptor alpha2A Antagonism, ADRA2A (gene 150) (P08913 whole entry, looked up): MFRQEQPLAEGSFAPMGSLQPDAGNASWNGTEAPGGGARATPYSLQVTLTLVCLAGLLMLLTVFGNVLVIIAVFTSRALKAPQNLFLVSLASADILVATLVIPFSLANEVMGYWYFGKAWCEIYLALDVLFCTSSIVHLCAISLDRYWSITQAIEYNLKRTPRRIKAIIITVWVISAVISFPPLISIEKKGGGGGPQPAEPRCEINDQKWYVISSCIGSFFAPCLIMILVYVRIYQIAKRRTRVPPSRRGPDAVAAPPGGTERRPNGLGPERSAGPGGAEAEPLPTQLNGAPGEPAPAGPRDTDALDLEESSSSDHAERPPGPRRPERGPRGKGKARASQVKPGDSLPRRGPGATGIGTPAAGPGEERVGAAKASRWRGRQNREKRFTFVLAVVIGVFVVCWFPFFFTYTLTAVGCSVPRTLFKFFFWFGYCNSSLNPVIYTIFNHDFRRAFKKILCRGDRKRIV

The test addresses human Adrenoceptor alpha2A Antagonism, ADRA2A (gene 150) (UniProt P08913). In words: ERF_TW_GPCR_hADRA2A: Eurofins (ERF) G Protein-Coupled Receptor (GPCR) Radioligand Binding LeadHunter Assay for human Adrenoceptor alpha2A Antagonism. As to the method: ERF_TW_GPCR_hADRA2A is a biochemical, single-readout assay that uses extracted gene-proteins in a cell-free assay. Measurements were taken 1 hour after chemical dosing in a 96-well plate. See alpha2A Human Adrenoceptor GPCR Binding (Antagonist Radioligand) Assay, Panlabs.ERF_TW_GPCR_hADRA2A is an assay component calculated from the ERF_TW_GPCR_hADRA2A assay. It is designed to measure radioligand binding using a type of binding reporter as detected by scintillation counting with radiometry technology.Data from the assay component ERF_TW_GPCR_hADRA2A was analyzed at the assay endpoint, ERF_TW_GPCR_hADRA2A, in the positive analysis fitting direction relative to DMSO as the negative control and baseline of activity. Using a type of binding reporter, loss-of-signal activity can be used to understand changes in radioligand binding as they relate to gene ADRA2A. To generalize the intended target to other relatable targets, this assay endpoint is annotated to the gpcr intended target family, where the subfamily is adrenoceptor.
Human recombinant adrenergic alpha2A receptors expressed in CHO-K1 cells are used in modified Tris-HCl buffer pH 7.4. A 2 ug aliquot is incubated with 1.5 nM [3H]Rauwolscine for 60 minutes at 25C. […] Receptors are filtered and washed, the filters are then counted to determine [3H]Rauwolscine specifically bound. […]
By AC50 is commonly meant the concentration giving half of the maximal activity seen. Turning to `O=C(/C=C/c1ccc(O)cc1)CC(=O)/C=C/c1ccc(O)cc1`, the AC50 was 1.14 µM (active).
